KB-3-1 cytotox – qHTS assay for MDR1-selective chemotherapeutics: Primary screen using the parental adenocarcinoma cell KB-3-1; actives 1.4% (n = 400,000); KB-3-1 viability, CellTiter-Glo ATP luminescence, 72 h; Potency, µM (top dose mostly 46.1 µM), usual class: cytotoxic; further: on the % scale 0 is the no-effect control and ±100 the full control effect; nearly all actives have a fitted effect of over 60% in size
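Viability of parental KB-3-1 cells, measured by CellTiter-Glo luminescence, followed a 72 h incubation at 37 °C with pinned compounds in phenol-red-free DMEM containing 10% FBS.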
SW480 rereplic – A quantitative high throughput screen for small molecules that induce DNA re-replication in SW480 colon adenocarcinoma cells | SW480 DNA re-replication, Hoechst DNA content imaging, 48 h | Potency, µM (doses to about 46.1 µM), for inactives: at the highest dose re-replication activation, most hits filed as activators | actives 1.8% (n = 340,000); further: % of control where 0% means no effect; nearly all actives have a fitted effect of over 55% in size
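Quantitative HTS format with DMSO vehicle controls; 48 hr drug incubation at 37 C, then 40 min Hoechst staining and scanning imager measurement at 405 nm excitation.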
RGS4 inh – Inhibitors of Regulator of G Protein Signaling (RGS) 4: qHTS; Transcreener GDP fluorescence polarization, RGS4-accelerated GTP hydrolysis; Potency, µM (highest dose often 114 µM), for inactives: at the top dose activity change, negative = inhibition, usual class: inhibitors; actives 0.039% (n = 390,000); AID 504845, 2011; further: on the % scale 0 is the no-effect control and ±100 the full control effect; nearly all actives have a fitted effect of over 75% in size
Target sequence (P49798 whole entry, looked up): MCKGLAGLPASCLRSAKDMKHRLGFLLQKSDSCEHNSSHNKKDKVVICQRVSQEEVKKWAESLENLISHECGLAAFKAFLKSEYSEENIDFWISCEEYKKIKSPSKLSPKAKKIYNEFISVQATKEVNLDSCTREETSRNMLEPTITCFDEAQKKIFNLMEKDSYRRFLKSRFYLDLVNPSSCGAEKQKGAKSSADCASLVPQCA
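MLSMR compounds (23 nl, pin-transferred) preincubated 10 min at room temperature with a 500nM (2x) first reagent, then RGS4 at 900nM (2x) plus Transcreener GDP mix added; fluorescence polarization (620/688 nm) read before and after 90 min at 30 °C.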
KB-V1 cytotox – qHTS assay for MDR1-selective chemotherapeutics: Primary screen using the drug-selected MDR subline cells KB-V1 | KB-V1 MDR cells viability, CellTiter-Glo, 72 h | Potency, µM (highest dose often 46.1 µM), actives largely listed as cytotoxic | actives 3.4% (n = 400,000); further: on the % scale 0 is the no-effect control and ±100 the full control effect; nearly all actives have a fitted effect of over 60% in size
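KB-V1 cells (P-gp-expressing MDR subline of KB-3-1) in phenol-red-free DMEM with 10% FBS were exposed to library compounds over a concentration series for 72 h at 37 degrees C. Viability read by CellTiter-Glo luminescence; concentration-effect curves fitted after normalization.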
PTAP TSG101 blk – qHTS Assay for Iinhibitors of HIV-1 Budding by Blocking the Interaction of PTAP/TSG101; Fluorescence polarization, FITC-PTAP peptide / Tsg101 binding; Potency, µM (highest dose often 115 µM), for inactives: top-dose activity change, negative = inhibition, actives largely listed as inhibitors; Tumor susceptibility gene 101 protein (Homo sapiens), Q99816; 340,000 tested, under 10 active; active means well fitted inhibition curve with a large enough effect in the main read-out, with a control signal flat, not every such curve was filed as active; inconclusive means small, poorly fitted or top-dose-only effect, or effect the other way, or a change in a side signal; inactive means no such curve, though single readings can be large or run the other way; further: % of control where 0% means no effect
Target sequence (Q99816 whole entry, looked up): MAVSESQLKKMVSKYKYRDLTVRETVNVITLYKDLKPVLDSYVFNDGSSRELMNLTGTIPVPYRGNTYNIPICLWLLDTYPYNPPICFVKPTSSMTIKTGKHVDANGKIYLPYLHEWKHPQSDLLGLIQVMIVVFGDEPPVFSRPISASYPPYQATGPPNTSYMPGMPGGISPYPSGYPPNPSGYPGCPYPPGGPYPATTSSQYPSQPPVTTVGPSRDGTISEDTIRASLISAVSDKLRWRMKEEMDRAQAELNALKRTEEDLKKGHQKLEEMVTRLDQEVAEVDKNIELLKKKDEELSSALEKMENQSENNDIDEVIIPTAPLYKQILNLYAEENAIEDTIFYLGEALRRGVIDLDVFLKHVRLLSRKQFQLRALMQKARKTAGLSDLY
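Tsg101 binding domain (10 uM final) was mixed with compound and a FITC-labeled PTAP peptide (50 nM final) in HEPES pH 7.5 buffer with NaCl, Tween 20, EDTA and TCEP; fluorescence polarization was read after 20 min at r.t.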
MCF10A rerep – A quantitative high throughput screen for small molecules that induce DNA re-replication in MCF 10a normal breast cells | Potency, µM (top dose mostly 46.1 µM), for the others: top-dose activity, positive = re-replication, usual class: activators | actives 2.9% (n = 350,000) | MCF 10A DNA re-replication, Hoechst nuclear intensity, 48 h; further: % of control where 0% means no effect; nearly all actives have a fitted effect of over 50% in size
An asterisk follows results filed as active; i = inactive; ? = inconclusive; . = no result shown; [ ] = dose if it differs, or a comment. Shown are actives, neighbours in structure and some others; about 6.6% of the full set was active somewhere. Unless noted, the call rests on the fitted dose curve; in most records, active means well fitted curve in the direction sought with a large enough effect; inconclusive means small, poorly fitted or top-dose-only effect, or another doubt; inactive means no such curve, though single readings can be large; an effect the other way counts as inactive or inconclusive. Potency means the concentration at half of the fitted maximal effect.

SMILES	KB-3-1 cytotox	SW480 rereplic	RGS4 inh	KB-V1 cytotox	PTAP TSG101 blk	MCF10A rerep
CCOC(=O)CCC(NC(=O)c1ccc(Nc2nc3ccccc3nc2C(=O)OCC)cc1)C(=O)OCC (centres undefined)	i	7.4%	12.4%	9.2µM*	-4.0%	14.8%
Cc1nn(-c2ccccc2)c(C)c1NC(=O)COc1ccc(Br)cc1Cl	14.6µM*	-4.7%	-46.8%	?	-4.0%	?
COc1c(Br)cc(C(N)=O)cc1OCc1ccccc1	i	0.3%	-7.5%	i	-8.8%	?
CCOC(=O)c1cc(C(C)(C)C)oc1CNC(=O)c1c(C)oc2c1CCCC2	i	20.0%	-4.4%	i	-6.2%	20.6µM*
COc1ccc(N2CCN(CCCNC(=O)c3c(C)nn(-c4ccc(F)cc4)c3-n3cccc3)CC2)cc1	?	.	12.8%	?	.	.
CCc1cccc(NC(c2ccccc2)c2nnc(-c3ccccc3F)o2)c1 (centres undefined)	i	.	7.0%	i	.	.
S=C(c1ccc(-c2ccccc2)cc1)N1CCOCC1	i	-4.4%	-9.9%	i	-2.5%	7.5%
Cc1ccc(N2CC(NC(=O)c3ccc(S(=O)(=O)N4CCCC4)cc3)CC2=O)cc1 (centres undefined)	.	.	-0.7%	.	.	.
COc1ccc(CCNc2ncnc3c2[nH]c2cc(OC)c(OC)cc23)cc1OC	i	18.4µM*	?	i	0.2%	18.4µM*
Cc1cccc(NC(=O)COC(=O)c2ccc(S(=O)(=O)N3CCCCCC3)cc2)c1	i	-2.2%	2.0%	16.4µM*	1.9%	16.8%
Cc1cc(O)c(C(=O)c2cnc3c(c2)COc2ccccc2-3)cc1Cl	i	.	14.5%	i	.	.
Cc1cc(S(=O)(=O)N2CCC(NC(=O)C34CC5CC(CC(C5)C3)C4)CC2)ccc1-n1cnnn1	i	2.0%	3.5%	9.2µM*	-6.7%	-1.3%
NC(=NCCc1ccccc1)NC(=O)c1cc(Cl)ccc1O	?	20.6µM*	24.4%	?	-6.9%	?
COc1ccc(-c2cc(C(F)(F)F)n3nc(C(=O)NCC45CC6CC(CC(C6)C4)C5)cc3n2)cc1	?	.	-29.4%	i	.	.
COc1cc(Cl)c(C)cc1NC(=O)C1CCCN(c2ncnc3onc(-c4ccc(F)cc4)c23)C1 (centres undefined)	i	.	-30.8%	?	.	.
COc1ccc(N2CCN(C(CNC(=O)C(=O)NCCC3=CCCCC3)c3ccco3)CC2)cc1 (centres undefined)	i	9.6%	-4.4%	2.59µM*	-1.2%	14.9%
COc1cc(C(CCN2CCCC2)c2c(OC)cc(OC)c3c2OC(=O)CC3c2ccc(N(C)C)cc2)cc(OC)c1OC (centres undefined)	.	.	-24.3%	.	.	.
CCCCn1c(=O)[nH]c(=O)c2c1nc(Cn1ncc(Cl)c(Cl)c1=O)n2CCC	2.91µM*	?	?	i	0.5%	?
COc1ccc(Cn2c(SCc3ccc(C(=O)NC(C)c4ccccc4)cc3)nc3cccnc32)cc1 (centres undefined)	i	.	-8.8%	i	.	.
Cc1ccc(CCC(=O)Nc2ncc(Cc3cccc(Cl)c3Cl)s2)o1	0.116µM*	1.16µM*	-3.7%	0.517µM*	-2.1%	?
Cc1nnc(SCCn2c(N3CC(C)CC(C)C3)nc3c2c(=O)n(C)c(=O)n3C)s1 (centres undefined)	i	0.3%	26.8%	20.6µM*	-2.8%	4.3%
Cc1cccc(OCC(=O)NCC2(N3CCN(C)CC3)CCCCC2)c1C	.	.	8.8%	.	.	.
C=CCn1c(SCc2csc(-c3ccc(C)cc3)n2)nnc1-c1ccccc1OC	i	.	-16.3%	13µM*	0.0%	?
COc1cccc(C(=O)Nc2cc(S(=O)(=O)N3CCOCC3)ccc2N2CCOCC2)c1	i	-18.7%	-9.2%	i	-9.6%	-2.6%
C=CCn1c(=O)c(C(=O)Nc2ccccc2C)c(O)c2ccccc21	?	3.7%	?	?	3.0%	18.4µM*
SMILES	KB-3-1 cytotox	SW480 rereplic	RGS4 inh	KB-V1 cytotox	PTAP TSG101 blk	MCF10A rerep
O=C(Nc1cc(S(=O)(=O)N2CCOCC2)ccc1N1CCCCC1)c1ccccc1	i	-7.6%	-9.9%	5.17µM*	-3.6%	14.6%
COc1cc(N)c(NC(=O)/C=C/c2nc3cc(OC)c(OC)cc3[nH]2)cc1OC	i	.	.	i	.	.
CCOc1ccc(OCC(=O)Nc2cccc(S(=O)(=O)NC3=NCCC3)c2)cc1	?	?	-2.8%	i	-2.2%	?
COc1ccc(C(=O)NC2CCCc3ccccc32)cc1[N+](=O)[O-] (centres undefined)	?	?	-14.8%	5.8µM*	-0.4%	?
COc1ccc(C(=O)/C=C/c2ccccc2F)c(OC(=O)c2ccc([N+](=O)[O-])cc2)c1	?	?	-27.0%	?	-2.9%	14.6µM*
Cc1ccc(NC(=O)C2CCC(CNS(=O)(=O)c3csc(C(N)=O)c3)CC2)cc1Cl (centres undefined)	i	.	-22.6%	i	.	.
S=C(Nc1ccccc1Cl)N(CCCN1CCOCC1)Cc1ccco1	i	-2.8%	-16.3%	20.6µM*	-1.9%	4.4%
Cc1ccc(NC(=O)c2cc(S(=O)(=O)N3CCCCC3)cs2)cc1	?	0.3%	9.7%	14.6µM*	3.7%	?
COCC(C)NC(=O)c1cccc([N+](=O)[O-])c1 (centres undefined)	i	-15.6%	4.6%	i	-9.0%	-7.7%
COc1ccc(-c2nc(N3CCN(S(=O)(=O)c4ccccc4)CC3)c3ccccc3n2)cc1	.	.	6.8%	.	.	.
COc1ccc2c(c1)[C@H]1[C@H](CO2)[C@H](c2ccccc2)[C@]2(C)C(=O)Nc3ccc(C)cc3C(=O)N12	?	?	5.5%	i	-4.8%	20.6µM*
CCCn1c(=O)c(C(=O)Nc2cccc(C)c2)c(O)c2ccccc21	i	-15.2%	13.8%	i	-2.2%	10.7%
CC(=O)N(Cc1ccc(F)cc1)C1=C(NCCc2ccccc2)C(=O)c2ccccc2C1=O	8.2µM*	6.31µM*	-25.0%	?	-3.2%	?

Screening data as filed in PubChem BioAssay.
